# Compound activity: PubChem BioAssay, The Scripps Research Institute Molecular Screening Center
# MITF inh: inhibitors of human MITF; AlphaScreen MITF homodimerization, bead proximity signal; inhibition, % at 2.6 µM; actives 0.91% (n = 650,000); in the data active means inhibition above about 50%;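 further: 0% = vehicle wells with protein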
# GPR151 ag: activates the human receptor GPR151. PathHunter beta-arrestin GPR151 cells, luminescence. activation, % at 11.2 µM. AID 1508602. actives 1% (n = 650,000); in the data active means activation above about 4.9%;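 further: 0% = median of compound wells and 100% = cells with positive control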
# Target sequence (Q8TDV0 whole entry, looked up): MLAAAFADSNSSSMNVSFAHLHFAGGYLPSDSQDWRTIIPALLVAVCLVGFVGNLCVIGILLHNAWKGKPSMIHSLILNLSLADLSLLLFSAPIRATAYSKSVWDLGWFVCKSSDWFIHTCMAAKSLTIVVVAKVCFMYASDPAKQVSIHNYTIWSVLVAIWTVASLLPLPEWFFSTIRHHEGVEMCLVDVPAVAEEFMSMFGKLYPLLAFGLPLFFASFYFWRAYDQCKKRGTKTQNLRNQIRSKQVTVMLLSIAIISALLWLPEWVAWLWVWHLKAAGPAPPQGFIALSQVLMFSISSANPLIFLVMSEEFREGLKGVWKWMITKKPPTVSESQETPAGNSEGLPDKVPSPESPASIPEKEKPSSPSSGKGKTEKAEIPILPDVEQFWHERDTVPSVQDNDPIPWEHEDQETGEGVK
# FBW7 activator: activators of human E3 ligase FBW7; actives 0.13% (n = 650,000); AlphaScreen FBW7–phospho-cyclin E peptide binding, activator screen; normalized activity (activation), % at 26.1 µM; Q969H0; in the data active means normalized activity above about 1.9%;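 further: purified mutant Fbw7 with reduced substrate affinity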
# TEAD-YAP block: TEAD-YAP interaction inhibition. HEK-TIYL cells, TEAD-Gal4/YAP UAS-luciferase luminescence. inhibition, % at 9.12 µM. actives 1.4% (n = 640,000). AID 1259422; in the data active means inhibition above about 32%;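 further: 0% = median of test compound wells and 100% = reference inhibitor wells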
# MITF confirm: confirmation of human MITF inhibitors. AlphaScreen MITF homodimerization, biotin/His-MITF beads. shares compounds with MITF inh. AID 1259372. actives 16% (n = 4,700). inhibition, % at 2.6 µM;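 active means inhibition above a cutoff derived from the DMSO control wells, cut at about 28% in these data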;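 further: 0% = MITF dimer wells with DMSO only; inhibitors lower the bead chemiluminescence by keeping MITF from dimerizing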
# AS interf DR: counter-screen: compounds optically interfering with AlphaScreen. actives 6% (n = 480). AID 1259373. AlphaScreen optical interference counterscreen, cell-free. IC50, µM. shares compounds with MITF inh; call rule not given here
# AlphaScreen intf2: optically interferes with AlphaScreen signal. shares compounds with MITF inh. AID 1259376. inhibition, % at 2.6 µM. actives 7.6% (n = 4,700). LysRS AlphaScreen counterscreen, signal interference, triplicate;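 active means inhibition above a cutoff derived from the DMSO control wells, cut at about 30% in these data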
# Starred values were filed as active, the others as inactive; nt = no result shown. An excerpt weighted towards active compounds, which were near 3.4% of everything screened.
SMILES,MITF inh,GPR151 ag,FBW7 activator,TEAD-YAP block,MITF confirm,AlphaScreen intf2,others
C=CCn1c(SCC(=O)N2CCOCC2)nc2scc(-c3ccc(C)o3)c2c1=O,-3,0,0,-14,nt,nt,
COc1cc(/C=N/Nc2ncnc3nc[nH]c23)cc(OC)c1OC,1,-1,0,-7,nt,nt,
CC(=O)NC(Cc1c[nH]c2ccccc12)C(=O)NCCOc1ccccc1-c1ccccc1 (stereo not given),1,-1,0,-2,nt,nt,
O=[N+]([O-])c1ccccc1CN1CCN(C2CCCC2)CC1,73*,-1,0,1,9,2,
CS(=O)(=O)c1cncnc1C1CCCN(C(=O)N2CCCC2)C1 (stereo not given),6,-1,0,-11,nt,nt,
C/C(=N\Nc1ccc(S(=O)(=O)O)cc1)c1cccc(Br)c1,56*,0,-1,-7,38*,12,AS interf DR=>6.5
Nc1nonc1C(=O)NCCNCc1ccccc1Cl,6,-1,0,-7,nt,nt,
CCOc1ccc(/C=C/C(=O)Nc2ccc(N3CCOCC3)cc2)cc1,87*,0,0,13,7,14,
COc1cccc(CN2CCOCC2)c1,-2,0,0,7,nt,nt,
Cc1ccc(C(=O)Nc2c3c(nn2-c2ccccc2C)CSC3)cc1,71*,1,0,2,11,16,
COc1ccc(C(=O)N2CCN(Cc3ccc(Br)cc3)CC2)cc1,44,1,0,31,nt,nt,
O=C(O)COc1ccc(CO)cc1Cl,13,-1,0,16,nt,nt,
Cc1ccc(NCC(=O)N/N=C/c2ccc([N+](=O)[O-])c(O)c2)cc1,-5,-1,0,-9,nt,nt,
CCOC(=O)CNS(=O)(=O)c1cc(-c2nnc(Nc3cccc(C)c3)c3ccccc23)ccc1C,80*,0,0,2,-3,2,
COc1cc(CN2CCN(Cc3ccc(C(F)(F)F)cc3)CC2)cc(OC)c1OC,85*,0,1,19,4,17,
CC(C)(C)c1cc(C(=O)N/N=C\c2cccc(Br)c2)n[nH]1,3,-1,0,-30,nt,nt,
O=C(/C=C/c1ccco1)C1=C(O)C(=O)N(CCCN2CCOCC2)C1c1ccco1 (stereo not given),79*,1,0,4,60*,-7,AS interf DR=>6.5
COc1cc(OC)c(OC)cc1CN1CCN(Cc2c[nH]c3ccccc23)CC1,55*,0,0,14,4,-6,
O=C(c1ccccc1F)N1CCN(Cc2ccccc2Br)CC1,54*,0,0,1,9,13,
CC(O)(C#Cc1ccccc1)c1ccccc1 (stereo not given),-9,0,0,-2,nt,nt,
NC(=O)C1CCN(C(=O)/C=C/c2ccc([N+](=O)[O-])cc2)CC1,20,4,0,-4,nt,nt,
COc1cc(CNC2CCCCC2)cc(OC)c1,52*,-1,0,16,-9,-10,
O=C(/C=C/c1ccco1)ON1C(=O)c2ccccc2C1=O,56*,0,0,-3,35*,1,AS interf DR=>6.5
Cc1ccc(C)c(NC(=O)C2(C)CC3c4ccccc4C2c2ccccc23)c1 (stereo not given),11,1,0,4,nt,nt,
Cn1c(Nc2nc(NCCO)c3ncn(-c4ccsc4)c3n2)nc2ccccc21,4,-3,0,14,nt,nt,
COc1cc(OC)c(C(=O)Nc2ccccc2C(N)=O)cc1OC,-3,0,0,-3,nt,nt,
Fc1ccc(NCc2nnc(SCCN3CCOCC3)n2-c2ccccc2)cc1,67*,-1,0,3,11,10,
COc1ccc(CNC(C)c2ccc(-n3ccnc3)cc2)cc1F (stereo not given),66*,1,0,0,14,19,
O=C(O)c1coc(CNC(=O)c2cocc2C(=O)O)c1,64*,0,0,9,50*,14,AS interf DR=>6.5
O=C(Nc1ccc(O)c(-c2nc3ccccc3s2)c1)c1cccc(Oc2ccccc2)c1,61*,1,0,0,3,1,
